This passage reports inhibition and RAM network inhibition results from PubChem BioAssay.

SMILES strings stand for the structures. Activity calls are given as the source filed them.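 How the source made its calls, unless noted: active means inhibition over a set limit, the all-compound mean plus 3 SD, in both replicate runs; inconclusive means over that limit in just one replicate run; inactive means at or under that limit in both runs.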

The first experiment is described as follows: RAM pathway blockade in budding yeast – dse1pr::URA3 reporter, 5-FOA selection, pilot screen (AID 869).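 Further: 0% = DMSO wells with no growth and 100% = 10 µM 1-NA-PP1 with full growth; RAM network block rescues cells from 5-FOA so hits raise OD615 growth.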 Particulars: S. cerevisiae dse1pr::URA3 5-FOA growth, OD615, 2 d; at 10 µM; stronger effect = higher value; strain carries analog-sensitive mutant Cbk1 kinase.
Take `CCCCOC(=O)Nc1nc(CC(=O)OCC)cs1`: the inhibition – broadly, the change of the read-out against control, counted positive when it falls – was -0.45% (inactive).
Still for that read-out and setting: to `N#Cc1nc(COc2ccc(Br)cc2)oc1N1CCCCCC1` belongs 2.33% (inactive); to `COc1ccc(-c2cc(C(F)(F)F)n3nc(C(=O)N4CCCC4)cc3n2)cc1`, 1.71% (inactive).
Turning to `CC(=O)Nc1ccc(NC(=O)C2CC(=O)N(c3cccc(C)c3C)C2)cc1` (stereo not given), the inhibition was 0.435% (inactive).
As for `COCCNC(=O)CN(c1ccccc1OC)S(C)(=O)=O`, the inhibition is 2.75% (inactive).
Take `O=C(COC(=O)C1(c2ccccc2F)CCCC1)N1CCN(C(=O)c2ccco2)CC1`: the inhibition is 0.995% (inactive).
For the molecule `COC(=O)c1ccc(N2CCOCC2)c(NC(=O)Nc2cccc(OC)c2)c1`, the inhibition was 1.09% (inactive).
As to `Cc1cc(C(F)(F)F)nc(NCc2ccc(F)cc2)n1`, the inhibition was 1.39% (inactive).
On the same count and under the same terms, the same measure for `O=C(CCCc1ccccc1)NCc1cn2ccsc2n1`: 1.31% (inactive); for `O=C(CSc1nc(-c2ccco2)cc(C(F)(F)F)n1)N1CCN(Cc2ccccc2)CC1`: -0.555% (inactive).
Take `Cc1ccsc1-c1nc(CSCC(=O)N2CCN(c3ccccc3)CC2)c(C)o1`: the inhibition is 0.75% (inactive).
Take `CCn1c(SCc2nc(-c3ccccc3)no2)nc2ccccc21`: the inhibition is 0.38% (inactive).
The same measure, in the same setting: the same measure for `COCCn1c(SCC(N)=O)nc2c(c1=O)SC(C)C2` (stereo not given): 1.84% (inactive); for `CSC1=NCCN1C(=O)COc1ccc2ccccc2c1`: 2.77% (inactive).
In the case of `O=C(CC1Sc2ccccc2NC1=O)Nc1cccc(C(=O)O)c1` (stereo not given), the inhibition is 1.14% (inactive).
As to `O=C(c1ccncc1)N1CCN(C(=O)c2cccc3ccccc23)CC1`, the inhibition was 2.16% (inactive).
As to `COc1ccc(C)cc1NC(=O)c1ccoc1C`, the inhibition was 0.62% (inactive).
The same measure, in the same setting: the same measure for `CCOC(=O)Cn1c(CN2CC(C)OC(C)C2)nc2c1c(=O)n(C)c(=O)n2C` (stereo not given): -0.31% (inactive); for `COc1ccc(OC)c(-n2c(SCC(=O)Nc3cc(C)on3)nnc2-c2c[nH]c3ccccc23)c1`: 1.31% (inactive).
On the same count and under the same terms, to `COc1ccc(CCNC(=O)c2cc3ccccn3n2)c(OC)c1OC` belongs 1.92% (inactive).
For the molecule `O=C(OCn1nnc2ccccc2c1=O)c1cccs1`, the inhibition was 0.24% (inactive).
On the same count and under the same terms, the same measure for `O=C(NCc1cn2ccsc2n1)c1cccs1`: 1.04% (inactive); for `CCOc1ccc(OCC)c(NC(=O)C2CCCN2S(=O)(=O)c2cccc3cccnc23)c1` (stereo not given): -0.48% (inactive).
On to `CCOCCn1c(SCCc2ccccc2)nc2c1c(=O)[nH]c(=O)n2C`, for which the inhibition was 1.69% (inactive).
Still for that read-out and setting: the same measure for `Cc1ccc(S(=O)(=O)Cc2ccc(C(=O)N3CCN(c4ccccn4)CC3)o2)cc1`: 1.25% (inactive); for `CCC(C)(C(=O)NC1CCCCC1)N(Cc1ccco1)C(=O)CNC(=O)c1ccccc1` (stereo not given): 0.145% (inactive); for `CCC(C)Sc1nc2c([nH]c3ccccc32)c(=O)n1C` (stereo not given): 2.48% (inactive).
In the case of `Cc1onc(-c2ccccc2Cl)c1C(=O)Nc1ccc(OCC(=O)N2CCOCC2)cc1`, the inhibition is 1.5% (inactive).
`COCCn1c(SCC(=O)Nc2ccccc2)nc2c1c(=O)[nH]c(=O)n2C`: the inhibition is 1.67% (inactive).
Same read-out and setting: to `Cc1cccc(OCC2=N/C(=C\N(C)C)C(=O)O2)c1` belongs 1.48% (inactive).
Same read-out and setting: the same measure for `Cc1[nH]c2ccccc2c1CCC(N)=O`: 1.92% (inactive); for `CCCc1nc(N2CCN(C)CC2)c2sc(=S)n(-c3ccccc3)c2n1`: 0.39% (inactive).
On to `CCCc1nc(N)nc2c1C(=O)CC(C)(C)C2`, for which the inhibition was 1.54% (inactive).
As for `COc1ccccc1CC(=O)N1CCN(c2cccc(C(F)(F)F)c2)CC1`, the inhibition is 1.1% (inactive).
On the same count and under the same terms, the same measure for `O=C(CCC(=O)OCCCC(F)(F)C(F)(F)F)Nc1ccccc1`: 0.785% (inactive); for `CCN1CCN(C(=O)CSCc2nc(-c3ccc(OC)c(OC)c3)oc2C)CC1`: 0.475% (inactive); for `COc1ccc(S(=O)(=O)n2cnc3cc(C)c(C)cc32)cc1`: 1.26% (inactive).
Turning to `Cc1cccc(C(=O)N2CCN(Cc3ccc4c(c3)OCO4)CC2)c1`, the inhibition is -0.065% (inactive).
Still for that read-out and setting: to `O=C(NCCCNC(=O)c1cccs1)c1cccs1` belongs 1.09% (inactive).
`Cn1c(NC(=O)CC2CCCCC2)cc(=O)n(C)c1=O`: the inhibition is 0.43% (inactive).

A short description of the next experiment: RAM signaling pathway blockade in yeast – S. cerevisiae, Pdr1DBD-CYC8 efflux-inhibited sensitized strain, primary screen (AID 1298;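 active means RAM network inhibition above 8.4% in each of two replicates, 3 SD over the compound average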;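 further: 0% = DMSO untreated cells without growth and 100% = 10 µM 1-NA-PP1 full growth; higher means more yeast growth rescued from 5-FOA killing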). The settings on record: S. cerevisiae cbk1-as DSE1-URA3 strain, 5-FOA growth OD615, 2 d; at 50 µM; stronger effect = higher value.
Consider `CCCCOC(=O)Nc1nc(CC(=O)OCC)cs1`, for which the RAM network inhibition was 1.89% (inactive).
Turning to `N#Cc1nc(COc2ccc(Br)cc2)oc1N1CCCCCC1`, the RAM network inhibition is 7.31% (inactive).
Regarding `COc1ccc(-c2cc(C(F)(F)F)n3nc(C(=O)N4CCCC4)cc3n2)cc1`, the RAM network inhibition is 7.1% (inactive).
On the same count and under the same terms, to `CC(=O)Nc1ccc(NC(=O)C2CC(=O)N(c3cccc(C)c3C)C2)cc1` (stereo not given) belongs 2.95% (inactive); to `COCCNC(=O)CN(c1ccccc1OC)S(C)(=O)=O`, 0.67% (inactive); to `O=C(COC(=O)C1(c2ccccc2F)CCCC1)N1CCN(C(=O)c2ccco2)CC1`, 1.19% (inactive).
Take `COC(=O)c1ccc(N2CCOCC2)c(NC(=O)Nc2cccc(OC)c2)c1`: the RAM network inhibition was 5.95% (inactive).
Same read-out and setting: to `Cc1cc(C(F)(F)F)nc(NCc2ccc(F)cc2)n1` belongs 0.79% (inactive); to `O=C(CCCc1ccccc1)NCc1cn2ccsc2n1`, 5.11% (inactive); to `O=C(CSc1nc(-c2ccco2)cc(C(F)(F)F)n1)N1CCN(Cc2ccccc2)CC1`, 6.26% (inactive).
The same measure, in the same setting: the same measure for `Cc1ccsc1-c1nc(CSCC(=O)N2CCN(c3ccccc3)CC2)c(C)o1`: 7.89% (inactive); for `CCn1c(SCc2nc(-c3ccccc3)no2)nc2ccccc21`: 1.2% (inactive).
Same read-out and setting: to `COCCn1c(SCC(N)=O)nc2c(c1=O)SC(C)C2` (stereo not given) belongs 5.52% (inactive).
For the molecule `CSC1=NCCN1C(=O)COc1ccc2ccccc2c1`, the RAM network inhibition is -0.94% (inactive).
In the case of `O=C(CC1Sc2ccccc2NC1=O)Nc1cccc(C(=O)O)c1` (stereo not given), the RAM network inhibition was 4.51% (inactive).
Regarding `O=C(c1ccncc1)N1CCN(C(=O)c2cccc3ccccc23)CC1`, the RAM network inhibition is 2.45% (inactive).
Regarding `COc1ccc(C)cc1NC(=O)c1ccoc1C`, the RAM network inhibition is 7.87% (inactive).
Turning to `CCOC(=O)Cn1c(CN2CC(C)OC(C)C2)nc2c1c(=O)n(C)c(=O)n2C` (stereo not given), the RAM network inhibition is -1.12% (inactive).
The same measure, in the same setting: to `COc1ccc(OC)c(-n2c(SCC(=O)Nc3cc(C)on3)nnc2-c2c[nH]c3ccccc23)c1` belongs 1.29% (inactive); to `COc1ccc(CCNC(=O)c2cc3ccccn3n2)c(OC)c1OC`, -0.2% (inactive); to `O=C(OCn1nnc2ccccc2c1=O)c1cccs1`, 3.6% (inactive).
Still for that read-out and setting: the same measure for `O=C(NCc1cn2ccsc2n1)c1cccs1`: 7.64% (inactive); for `CCOc1ccc(OCC)c(NC(=O)C2CCCN2S(=O)(=O)c2cccc3cccnc23)c1` (stereo not given): 5.36% (inactive); for `CCOCCn1c(SCCc2ccccc2)nc2c1c(=O)[nH]c(=O)n2C`: 0.11% (inactive).
The same measure, in the same setting: the same measure for `Cc1ccc(S(=O)(=O)Cc2ccc(C(=O)N3CCN(c4ccccn4)CC3)o2)cc1`: 3.12% (inactive); for `CCC(C)(C(=O)NC1CCCCC1)N(Cc1ccco1)C(=O)CNC(=O)c1ccccc1` (stereo not given): 6.49% (inactive).
On to `CCC(C)Sc1nc2c([nH]c3ccccc32)c(=O)n1C` (stereo not given), for which the RAM network inhibition is 3.48% (inactive).
Regarding `Cc1onc(-c2ccccc2Cl)c1C(=O)Nc1ccc(OCC(=O)N2CCOCC2)cc1`, the RAM network inhibition is 5.11% (inactive).
For the molecule `COCCn1c(SCC(=O)Nc2ccccc2)nc2c1c(=O)[nH]c(=O)n2C`, the RAM network inhibition was 1.25% (inactive).
With `Cc1cccc(OCC2=N/C(=C\N(C)C)C(=O)O2)c1`, the RAM network inhibition is 2.9% (inactive).
Turning to `Cc1[nH]c2ccccc2c1CCC(N)=O`, the RAM network inhibition was 3.67% (inactive).
As to `CCCc1nc(N2CCN(C)CC2)c2sc(=S)n(-c3ccccc3)c2n1`, the RAM network inhibition is 6.13% (inactive).
For `CCCc1nc(N)nc2c1C(=O)CC(C)(C)C2`, the RAM network inhibition is 0.27% (inactive).
The same measure, in the same setting: to `COc1ccccc1CC(=O)N1CCN(c2cccc(C(F)(F)F)c2)CC1` belongs 7.84% (inactive); to `O=C(CCC(=O)OCCCC(F)(F)C(F)(F)F)Nc1ccccc1`, 3.34% (inactive).
As for `CCN1CCN(C(=O)CSCc2nc(-c3ccc(OC)c(OC)c3)oc2C)CC1`, the RAM network inhibition was 1.3% (inactive).
With `COc1ccc(S(=O)(=O)n2cnc3cc(C)c(C)cc32)cc1`, the RAM network inhibition is -1.04% (inactive).
In the case of `Cc1cccc(C(=O)N2CCN(Cc3ccc4c(c3)OCO4)CC2)c1`, the RAM network inhibition was 4.6% (inactive).
Same read-out and setting: the same measure for `O=C(NCCCNC(=O)c1cccs1)c1cccs1`: 5.26% (inactive).
Same read-out and setting: the same measure for `Cn1c(NC(=O)CC2CCCCC2)cc(=O)n(C)c1=O`: -0.37% (inactive).
